# An excerpt weighted towards active compounds, which were near 27% of everything screened.
# Cav32 inh – Cav3.2 calcium influx blockers – cell-based, Fluo-4 calcium fluorescence, FDSS, MLSMR library, primary screen; Voltage-dependent T-type calcium channel subunit alpha-1H (Homo sapiens), O95180; Cav3.2-expressing cells; active compounds read low; B-score at 10 µM; 4% of 100,000 active;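 active means single-dose well whose peak fluorescence ratio is a statistical outlier from its plate by either plate-standardised score or position-corrected B-score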
# CYP2C9 inhib – blockers of cytochrome P450 2C9 activity – biochemical, luminescence, ADME assay, primary screen. inhibition, % at 5 µM. P11712. 20% of 96,000 active. CYP2C9 Supersomes, luciferin-H conversion;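 active means blocking of liver enzyme CYP2C9 beyond about 50% at 5 µM, limit read from the data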
# CYP2C19 act – human CYP2C19 activators, primary screen, biochemical, luminescence | Cytochrome P450 2C19 (Homo sapiens), P33261 | recombinant CYP2C19, luciferin-H EGE luminescence; active compounds read high; 0 = fully inhibited enzyme, 1 = untreated enzyme | activation factor at 5 µM | 96,000 tested, under 10 active | AID 1025, 2008;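 active means activation factor of at least 2 at 5 µM in the primary screen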;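 further: 0 = wells with 2.5 mM tranylcypromine and 1 = vehicle-only wells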
# Target sequence (P33261 whole entry, looked up): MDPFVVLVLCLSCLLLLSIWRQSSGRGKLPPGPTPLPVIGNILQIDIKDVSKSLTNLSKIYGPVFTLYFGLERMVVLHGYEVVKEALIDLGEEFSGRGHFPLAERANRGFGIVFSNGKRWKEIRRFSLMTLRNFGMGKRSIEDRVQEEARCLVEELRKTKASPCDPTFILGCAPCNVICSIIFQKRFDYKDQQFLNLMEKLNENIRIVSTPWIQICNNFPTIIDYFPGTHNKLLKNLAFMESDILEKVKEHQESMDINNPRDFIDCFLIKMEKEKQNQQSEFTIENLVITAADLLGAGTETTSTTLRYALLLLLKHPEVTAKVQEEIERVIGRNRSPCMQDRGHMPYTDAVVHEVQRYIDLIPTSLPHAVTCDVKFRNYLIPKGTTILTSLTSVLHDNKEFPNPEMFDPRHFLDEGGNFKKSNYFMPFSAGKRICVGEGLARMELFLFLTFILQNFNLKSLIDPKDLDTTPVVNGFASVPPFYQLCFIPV
# CYP2C19 inh – blockers of cytochrome P450 2C19 activity – biochemical, luminescence, ADME assay, primary screen. inhibition, % at 5 µM. CYP2C19 Supersomes, luciferin-H EGE luminescence, 30 min. 21% of 96,000 active. AID 778, 2007. P33261;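 active means CYP2C19 inhibition above a set limit at 5 µM in the primary screen, cut at about 50% in these data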;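 further: plate controls were negative control wells for no effect and 2.5 mM tranylcypromine positive control for full effect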
# CYP2C9 act – human CYP2C9 activators, primary screen, biochemical, luminescence. recombinant CYP2C9, luciferin-H conversion; active compounds read high; factor 1 = untreated enzyme, 0 = blocked. Cytochrome P450 2C9 (Homo sapiens), P11712. AID 1024, 2008. 1.4% of 96,000 active. activation factor at 5 µM;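 active means activation factor of 2 or more for CYP2C9 at a 5 µM dose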;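 further: 0 = sulfaphenazole-blocked wells and 1 = vehicle-only wells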
# The depositor's hits bear a star; . = no result given.
SMILES,Cav32 inh,CYP2C9 inhib,CYP2C19 act,CYP2C19 inh,CYP2C9 act
O=C(O)C[C@H]1c2cc(F)ccc2S(=O)(=O)N1C1CCCC1,-1.01,.,.,.,.
Cc1cc(C)c(N2CCN(S(=O)(=O)N3CCCCCC3)CC2)c(C)c1,-0.0545,73.0*,0.2,80.0*,0.3
Cc1nnc(-n2cnc3ccccc32)c2ccccc12,0.00275,-10.8,1,-3.9,1.1
COC(=O)CN(c1ccc(C)cc1)S(=O)(=O)c1ccc2c(c1)n(C)c(=O)c(=O)n2C,1.11,38.7,1,0.1,0.6
O=C(Nc1ccc(F)cc1)c1cc(S(=O)(=O)N2CCCCC2)cs1,-5.17,49.2,0.7,26.9,0.5
CC(C)(C)c1nnc2sc(SCC(=O)N3CCCc4ccccc43)nn2c1=O,-3.46,41.2,0.3,71.2*,0.6
Cc1ccc(OCC(=O)N2CCN(C3=NS(=O)(=O)c4ccccc43)CC2)cc1,-0.0679,-11.9,1.1,-9.3,1.1
COc1ccc(CCNC(=O)c2c(-c3ccccc3)noc2C)cc1OC,0.103,85.6*,0.1,89.7*,0.1
Cc1sc(NC(=O)CSc2nnnn2C2CCCCC2)c(C#N)c1C,.,12.3,1,4.3,0.9
O=C(OC(C(=O)NC1CCCC1)c1ccccc1F)c1ccco1 (stereo not given),-0.791,68.9*,0.5,47.5,0.3
COC(=O)c1sc2ccccc2c1-n1cccc1C(=O)C(=O)Nc1ccccc1,-4.05,100.4*,0.8,24.3,0
COc1cccc(NC(=O)Cc2c(C(=O)O)[nH]c3ccccc23)c1,0.0718,13.5,0.9,14.5,0.9
CCCCC(=O)OCCNC(=O)c1cc2ccccc2oc1=O,0.176,31.8,0.4,59.0*,0.7
COc1ccc(C2C3=C(CC(C)(C)CC3=O)Oc3ncn(Cc4ccco4)c(=N)c32)cc1 (stereo not given),0.643,4.8,1.1,-6.8,1
COc1ccc(COc2cc(-c3cccc(OC)c3)nc3ccc(NC(=O)C(C)C)cc23)cc1,-0.312,.,.,.,.
Cn1cccc1-c1nc2ccc(NC(=O)c3cccs3)cc2[nH]1,-1.61,78.5*,0.3,72.8*,0.2
CCN1CCN(c2nc3c(c(=O)n(C)c(=O)n3C)n2CCSc2nccc(C)n2)CC1,-0.116,7.9,1,-1.9,0.9
Cc1cc(C)nc(-n2nc(C)cc2NC(=O)c2cccc(S(=O)(=O)N3CCOCC3)c2)n1,1.9,27.6,0.9,5.2,0.7
O=C(CSc1ccccc1)Nc1cccnc1,0.085,7.1,0.6,42.5,0.9
C=CCOC(=O)C1=C(C)NC(SCC(=O)N(CC)CC)=C(C#N)C1c1ccco1 (stereo not given),-1.48,80.4*,0.3,68.9*,0.2
C=CCn1c(SCc2nc3ccccc3[nH]2)nnc1-c1ccccn1,-0.0275,19.3,0,97.3*,0.8
CCCN1Cc2cccc(C(=O)Nc3ccc4c(c3)OCO4)c2C1=O,.,59.8*,0.9,10.0,0.4
Cc1cc([N+](=O)[O-])ccc1NCc1ccccc1,-1.65,51.9*,0.1,87.2*,0.5
COC(C[C@H]1O[C@H]1[C@@H](O)[C@@H](C)OCc1ccccc1)OC,-0.651,.,.,.,.
Cn1c(=O)cc(OCCCC(=O)NC2CCCC2)c2ccccc21,0.00851,-12.0,0.9,10.2,1.1
SMILES,Cav32 inh,CYP2C9 inhib,CYP2C19 act,CYP2C19 inh,CYP2C9 act
COC(=O)CP(=O)(c1ccccc1)c1ccccc1,0.474,-20.9,1.2,-24.7,1.2
COc1cc2c(cc1OC)C(=O)CC(C)S2 (stereo not given),0.182,-24.2,1,1.3,1.2
O=C(NCCCn1ccnc1)c1sc2cccc(F)c2c1Cl,-1.84,90.8*,0,96.5*,0.1
COc1cccc(-c2csc(N3CCN(C(=O)C4CCCCC4)CC3)n2)c1,.,58.3*,0.2,77.1*,0.4
CCOC(=O)c1cnc2cc(C)nn2c1-c1ccccc1,-0.341,10.6,1,2.1,0.9
CCOc1ccc(CCNC(=O)C2CCN(c3nnc(-n4cccc4)s3)CC2)cc1,1.41,18.1,1.1,-9.4,0.8
Cc1nn(-c2ccccc2)c2sc(-c3n[nH]c(=S)o3)cc12,0.172,66.0*,1.1,-5.6,0.3
CC(C)C(c1nnnn1C1CCCCC1)N1CCN(c2ncccn2)CC1 (stereo not given),0.907,59.5*,0.7,26.7,0.4
Cc1nc(N)sc1-c1csc(Nc2ccc(Cl)cn2)n1,-0.257,.,.,.,.
CC(C)(C)NC(=O)C(c1ccncc1)N(C(=O)c1csnn1)C1CC1 (stereo not given),0.256,-4.4,0.8,15.7,1
O=C(NCC(c1cccnc1)N1CCN(c2ccccc2F)CC1)OCc1ccccc1 (stereo not given),-3.21,94.2*,0.1,91.4*,0.1
COc1cc(C(=O)NCCN2CCCC2)cc(OC)c1OC,0.194,.,.,.,.
Cc1noc(C)c1COC(=O)c1cc(=O)[nH]c2ccccc12,0.227,79.9*,0.4,60.4*,0.2
O=C(O)c1cc(NCc2c(F)cccc2Cl)ccc1N1CCOCC1,-0.297,25.3,1,-4.7,0.7
O=C(CN(c1ccc(F)cc1)S(=O)(=O)c1ccc2c(c1)OCCO2)NCc1ccccn1,-0.0195,64.4*,0,95.1*,0.4
C/C=C/C(=O)Nc1cccc(C2=NOC3(C2)C[C@@H](C(N)=O)N(C(=O)C(c2ccccc2)c2ccccc2)C3)c1 (stereo not given in full),0.0312,.,.,.,.
CC(C)n1c(N2CCN(C(=O)c3cccs3)CC2)nc2ccccc21,.,58.5*,0.5,50.9*,0.4
CN1CCN(C(=O)c2cc3ccccc3oc2=O)CC1,0.0134,-1.7,0.9,7.3,1
CCOP(=O)(c1ccccc1)c1nc(-c2ccccc2C)oc1N1CCCCC1 (stereo not given),.,9.9,0.9,7.6,0.9
c1cnc2c(c1)ccc1cccnc12,1.09,.,.,.,.
Cc1cc(NS(=O)(=O)Cc2ccccc2)no1,0.0141,4.6,1,-1.0,1
CCc1cc(/C(Cc2ccc3ccccc3n2)=N\O)c(O)cc1O,-3.86*,73.4*,0.1,90.3*,0.3
